Laboratory results published in the supplement of paper PMC6555819.

Columns and labels:
Test in all cases: PBM binding z-score (relative to random genomic background probes); higher = stronger binding; sequences stand for … in GC…GCGATTGACAGCGTAGAATGAAGG
[1] = test system: FXR:RXRa (NR concentration 270 nM, RXRa partner concentration 90 nM)
Outline: (§1)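 Antibodies against each partner of ligand-free nuclear receptor dimers (one per run) detected binding on custom Agilent 4×180K protein-binding microarrays after 1 h incubation. The double-stranded probes had 34-nt variable regions carrying direct-repeat seeds, single-nucleotide variants, half-site ablations and random human genomic background sequences. Binding z-scores, from regression-normalized fluorescence, use the random background probes as reference.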

[2] = test system: LXRa:RXRa (NR concentration 270 nM, RXRa partner concentration 90 nM)
Outline: as §1

[3] = test system: LXRa homodimer (NR concentration 270 nM)
Outline: as §1

[4] = test system: LXRb:RXRa (NR concentration 270 nM, RXRa partner concentration 90 nM)
Outline: as §1

[5] = test system: LXRb homodimer (NR concentration 270 nM)
Outline: as §1

[6] = test system: PPARa:RXRa (NR concentration 270 nM, RXRa partner concentration 90 nM)
Outline: as §1

[7] = test system: PPARg:RXRa (NR concentration 180 nM, RXRa partner concentration 90 nM)
Outline: as §1

[8] = test system: PPARg:RXRa 270nM:90nM, anti-RXR (NR concentration 270 nM, RXRa partner concentration 90 nM)
Outline: as §1

[9] = test system: PPARg:RXRa 30nM:10nM, anti-RXR (NR concentration 30 nM, RXRa partner concentration 10 nM)
Outline: as §1

[10] = test system: PPARg:RXRa 90nM:30nM, anti-RXR (NR concentration 90 nM, RXRa partner concentration 30 nM)
Outline: as §1

[11] = test system: PPARg:RXRa DBDmut IVT, anti-RXR (DBD mutation: RXRa K156A/R161A, NR concentration 270 nM, RXRa partner concentration 90 nM)
Outline: as §1

[12] = test system: PPARg:RXRa IVT, anti-PPARg (NR concentration 270 nM, RXRa partner concentration 90 nM)
Outline: as §1

[13] = test system: PPARg DBDmut:RXRa IVT, anti-PPARg (DBD mutation: PPARg1 K132A/R137A, NR concentration 270 nM, RXRa partner concentration 90 nM)
Outline: as §1

[14] = test system: PPARg DBDmut IVT, anti-PPARg (DBD mutation: PPARg1 K132A/R137A, NR concentration 270 nM)
Outline: as §1

[15] = test system: PPARg homodimer (NR concentration 180 nM)
Outline: as §1

[16] = test system: PXR:RXRa (NR concentration 270 nM, RXRa partner concentration 90 nM)
Outline: as §1

[17] = test system: PXR homodimer (NR concentration 270 nM)
Outline: as §1

[18] = test system: RARa:RXR (NR concentration 270 nM, RXRa partner concentration 90 nM)
Outline: as §1

[19] = test system: RARa homodimer (NR concentration 270 nM)
Outline: as §1

[20] = test system: RARb:RXRa (NR concentration 270 nM, RXRa partner concentration 90 nM)
Outline: as §1

Sequence | PBM binding z-score [1] | PBM binding z-score [2] | PBM binding z-score [3] | PBM binding z-score [4] | PBM binding z-score [5] | PBM binding z-score [6] | PBM binding z-score [7] | PBM binding z-score [8] | PBM binding z-score [9] | PBM binding z-score [10] | PBM binding z-score [11] | PBM binding z-score [12] | PBM binding z-score [13] | PBM binding z-score [14] | PBM binding z-score [15] | PBM binding z-score [16] | PBM binding z-score [17] | PBM binding z-score [18] | PBM binding z-score [19] | PBM binding z-score [20]
TCAAGTTGGTCACGGAGGTCACACACGACGGGTA | 3.09 | 3.76 | 2.38 | 3.17 | 0.603 | 4.18 | 3.94 | 3.95 | 3.52 | 3.47 | 2.45 | 3.99 | 1.48 | 0.93 | 2.72 | 4.35 | 1.65 | 4.61 | 1.86 | 3.98
TCTAGTAGATCAATAGAGGTTAAGAAAGTGCGCT | 0.905 | 3.79 | 0.28 | 1.96 | -0.599 | 1.98 | 0.362 | 1.7 | 2.76 | 2.4 | 1.7 | 0.843 | -0.106 | 0.138 | 0.0842 | 3.18 | 0.411 | 1.81 | 0.23 | 0.908
ACTTACGGGTCAACGAGGTTACAGCACGCGTATA | 7.13 | 5.03 | 0.828 | 4.72 | 0.537 | 6 | 5.8 | 5.86 | 2.49 | 4.5 | 3.63 | 4.61 | 3.52 | 1.44 | 2.75 | 5.25 | 2.74 | 5.23 | 1.58 | 4.44
CCTCGGAGGACAACAGTAGGTCAGAGCTGCCAGA | 0.249 | 0.959 | 1.04 | 0.175 | -0.765 | 1.37 | 0.475 | 0.552 | -0.754 | 0.0572 | 1.42 | 2.02 | -1.19 | -2.12 | 0.785 | 0.462 | -0.203 | 0.798 | -0.275 | 2.05
CGAACTAGGTCATCCAGAACAGTGAATACATTGA | 4.08 | 2.69 | 0.739 | 2.14 | 0.118 | 4.64 | 7.99 | 6.91 | 4.38 | 6.42 | 8.45 | 8.49 | 6.73 | 4.45 | 3.59 | 1.48 | 0.368 | 2.32 | 0.855 | 3.83
TAGCCTAGGTCATGTGCCAGTATACCACGCGAAC | 4.24 | 3.24 | 0.572 | 2.7 | 0.626 | 3.58 | 2.79 | 2.86 | 0.838 | 2.06 | 1.78 | 3.01 | 0.0994 | 0.0439 | 1.55 | 1.53 | -0.113 | 2.34 | -0.178 | 3.74
CGAACGAGGGCATGAGTGGATAGCAAATGCCGAT | 0.364 | 0.334 | -0.533 | 0.059 | -0.983 | 1.22 | 1.27 | 0.947 | 0.0449 | 0.449 | 2.74 | 1.85 | -0.478 | -0.831 | -0.474 | 0.213 | -0.305 | 0.373 | -0.274 | 1.91
TATACAGGGTCAATGGCCAGAGTACGAATGTCGA | 5.92 | 5.45 | 1.39 | 3.89 | 2.05 | 5.16 | 5.11 | 4.94 | 2.12 | 3.87 | 1.79 | 3.99 | 1.48 | 1.03 | 1.97 | 3.23 | 0.633 | 3.75 | 0.771 | 4.05
TCGCGTAGGTTAGGGGCATTCAGAATGGCGTCGA | 0.432 | 0.41 | -0.522 | 0.996 | 0.176 | 1.04 | -0.162 | 1.01 | 1.38 | 1.41 | 0.918 | -0.148 | -0.436 | -0.621 | -0.168 | 0.489 | 0.0303 | 0.615 | -0.246 | 1.18
GCTTGTAGATTAAGGTTAAGAAAGACTAAGCTAA | 0.292 | 0.89 | -0.399 | 0.611 | -0.832 | 1.32 | 0.216 | 0.627 | -0.258 | 0.49 | -0.0536 | 0.119 | 0.205 | -0.0743 | 0.0936 | 0.375 | -0.332 | 1.01 | 0.194 | 0.875
ATATGTAGGTTATCGGGTCATTAAGTTTGCGCAT | 3 | 2.85 | 1.77 | 2.95 | 1.02 | 5 | 7.09 | 6.08 | 3.81 | 5.71 | 7.51 | 7.55 | 2.77 | 2.29 | 2.72 | 4.08 | 9.55 | 3.8 | 1.51 | 2.62
ATATGTAGGTTATCGGGTCTTTCAGTTTGCGCAT | 0.832 | 1.52 | 1.05 | 1.64 | 1.21 | 3.2 | 5.24 | 4.68 | 2.04 | 3.97 | 7.73 | 6.72 | 2.3 | 2.32 | 2.02 | 1.2 | 1.43 | 1.07 | 1.78 | 1.3
CCGGGTAGGTTATGGGGCATTCAGGCAACGGTGA | 0.235 | 0.484 | 0.0736 | 0.904 | -0.348 | 1.54 | 2.18 | 3.16 | 0.788 | 2.58 | 0.0778 | 1.73 | -0.642 | -0.773 | 0.724 | 0.144 | 0.122 | 0.51 | 0.0053 | 1.1
